Consider 44 molecules from PubChem BioAssay (NCATS).

Records with an inconclusive call do not appear. Unmarked numbers belong to inactive results. Active and inactive are the calls of the source. Calls come from the whole dose curve; as a rule, active = well fitted inhibition curve with a large enough effect; inconclusive = small, poorly fitted or top-dose-only effect; inactive = flat fitted curve, though single readings scatter. *1 amine or outer side, *2 acyl side, *3 side chain or, on linkers, in order; H or OH if unused. Where a SMILES comes first, the peptide text is derived from it. Bridges are numbered along the chain shown (N, C = ends). [ ]: non-standard residue; d: D form. The star is where a group is joined. ξ: configuration not given here. X10 = NC1=NCCC(C(N[*:1])C(=O)[*:2])N1; ΔAla(3-NHCONH2) = NC(=O)NC=C(N)C(=O)O; ξβ3hOrn = NCCCC(N)CC(=O)*; Dap = NC[CH](N)C(=O)O

Assay [1] deals with Zika virus NS2B-NS3 protease. Description: Primary screen GU AMC qHTS for Zika virus inhibitors (AID 1347154).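 Note: 0% = no-inhibitor control and -100% = no-enzyme control; nearly all actives have a fitted effect of over 70% in size.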 The following applies: Zika NS2B-NS3 unlinked protease, AMC fluorogenic substrate; series mostly up to 54.1 µM. Summed up:
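Fluorogenic AMC-substrate cleavage by noncovalent NS2B-NS3 protease complex (25 nM, pH 8.0 Tris buffer with Tween 20) followed for 15 minutes at room temperature (~20% conversion). Percent inhibition from ex340/em450 signal change, fitted by 4-parameter Hill equation.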
On the technique in general: In qHTS, concentration-response curves come from the screen itself.

Assay [2] in a line: qHTS to identify inhibitors of the type 1 interferon - major histocompatibility complex class I in skeletal muscle: primary screen against the NCATS Pharmaceutical Collection (AID 1347407). For activity change, negative = inhibition: % is set by controls: 0 for no effect and ±100 for the full control effect.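 Note: luminescence of HiBiT knocked into endogenous HLA-B as interferon-induced MHC class I level.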 Note: potency is the fitted concentration of half-maximal effect. Conditions: human skeletal muscle cells, IFN-b-induced MHC-I HiBiT luminescence, 24 h; series mostly up to 45.9 µM. Summed up: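 HLA-B HiBiT myoblasts, dexamethasone-free growth medium + 4 ng/ml IFN-b; compounds pinned 1 h after seeding, […] from 46 uM; 24 h, 37 C, 5% CO2; lytic HiBiT detection, 10 min RT, luminescence.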

On to `O=C(CCOCCOCCOCCOCCC(=O)Nc1c(I)cc(I)c(C(=O)O)c1I)Nc1c(I)cc(I)c(C(=O)O)c1I`, for which the Potency entry in assay [1] and in assay [2] was “inactive” each time.

With `C[N+]1(C)CCC(OC(=O)C(O)(c2ccccc2)C2CCCC2)C1` (stereo not drawn), the Potency entry in assay [1] and in assay [2] was “inactive” throughout.

For the molecule `Cc1cnc(NS(=O)(=O)c2ccc(N)cc2)nc1`, the Potency result in assay [1] and in assay [2] was “inactive” throughout.

As for `CN(C)CCOC(c1ccccc1)c1ccc(Br)cc1` (stereo not drawn), the Potency result in assay [1] and in assay [2] was “inactive” in each case.

Take `COc1ccccc1OCC1CNC(=O)O1` (stereo not drawn): the Potency result in assay [1] and in assay [2] was “inactive” throughout.

As to `Nc1c[n+](N2CCOCC2)no1`, the Potency result in assay [1] and in assay [2] was “inactive” throughout.

For `Cc1onc(-c2c(Cl)cccc2Cl)c1C(=O)Cl`, the Potency result in assay [1] and in assay [2] was “inactive” in each case.

In the case of `CC(NN)c1ccccc1` (stereo not drawn), the Potency entry in assay [1] and in assay [2] was “inactive” in each case.

Regarding `Cc1ccc(C(=O)C(=O)O)cc1C`, the Potency entry in assay [1] and in assay [2] was “inactive” each time.

For `COc1ccc(-n2nc(CCC(=O)N(C)O)cc2-c2ccc(Cl)cc2)cc1`, the Potency entry in assay [1] and in assay [2] was “inactive” in each case.

Take `O=C(O)c1cn(C2CC2)c2cc(Cl)c(F)cc2c1=O`: the Potency entry in assay [1] and in assay [2] was “inactive” each time.

On to `OCCc1ccccc1`, for which the Potency result in assay [1] and in assay [2] was “inactive” throughout.

In the case of `CO/N=C(/C(=O)N[C@@H]1C(=O)N2C(C(=O)OCOC(=O)C(C)(C)C)=C(C)CS[C@H]12)c1csc(N)n1`, the Potency entry in assay [1] and in assay [2] was “inactive” in each case.

With `C#CC(C)(CC)OC(=O)c1ccccc1C(=O)O` (stereo not drawn), the Potency entry in assay [1] and in assay [2] was “inactive” in each case.

On to `Nc1ncnc2c1ncn2Cc1c(F)cccc1Cl`, for which the Potency entry in assay [1] and in assay [2] was “inactive” throughout.

Take `CCC[C@H](N[C@@H](C)C(=O)N1[C@H](C(=O)O)C[C@@H]2CCCC[C@@H]21)C(=O)OCC`: the Potency entry in assay [1] and in assay [2] was “inactive” throughout.

Take `CCOC(=O)C(=O)CCc1ccccc1`: the Potency result in assay [1] and in assay [2] was “inactive” in each case.

With `COc1ccc(/C(C)=C/C(=O)O)c(OC)c1`, the Potency entry in assay [1] and in assay [2] was “inactive” in each case.

Turning to `O=C(CCCl)NCCc1ccccc1`, the Potency entry in assay [1] and in assay [2] was “inactive” each time.

For the molecule `Nc1ccc([N+](=O)[O-])c(C(F)(F)F)c1`, the Potency result in assay [1] and in assay [2] was “inactive” each time.

`NC(=O)NC1N=C([O][Al])NC1=O` (stereo not drawn): the Potency entry in assay [1] and in assay [2] was “inactive” each time.

Turning to `CCCCN(CCCC)C(C(N)=O)c1ccc(OC)cc1` (stereo not drawn), the Potency entry in assay [1] and in assay [2] was “inactive” throughout.

Take `CCc1cc(S(=O)(=O)O)c2cc(C(C)C)cccc1-2`: the Potency entry in assay [1] and in assay [2] was “inactive” each time.

As to `Cc1sccc1Br`, the Potency result in assay [1] and in assay [2] was “inactive” throughout.

As for `CCC(=O)Oc1ccc2c(c1)CC[C@@H]1[C@@H]2CC[C@@]2(C)[C@H]1C[C@@H](OC(=O)CC)[C@@H]2OC(=O)CC`, the Potency result in assay [1] and in assay [2] was “inactive” in each case.

As for `NCCCC(N)CC(=O)NCC1NC(=O)C(CO)NC(=O)C(N)CNC(=O)C(C2CCN=C(N)N2)NC(=O)C(=CNC(N)=O)NC1=O` (stereo not drawn) (H-[Dap]S[Dap](ξβ3hOrn)[ΔAla(3-NHCONH2)][X10]; lactam 1-C; configuration not given here), the activity change, negative = inhibition in assay [1] is -2.82% [at 0.59 µM]; in assay [2] it was -9.07% [at 0.727 µM].

Consider `CCCC(=O)O[C@]1(C(=O)CC)CC[C@H]2[C@@H]3CCC4=CC(=O)CC[C@]4(C)[C@H]3[C@@H](O)C[C@@]21C`, for which the Potency entry in assay [1] and in assay [2] was “inactive” throughout.

`CN(C(=O)C(Cl)Cl)c1ccc(OC(=O)c2ccco2)cc1`: the Potency entry in assay [1] and in assay [2] was “inactive” in each case.

Turning to `Oc1ccccc1-c1nnco1`, the Potency result in assay [1] and in assay [2] was “inactive” each time.

Consider `O=C(c1ccco1)N1CCNCC1`, for which the Potency entry in assay [1] and in assay [2] was “inactive” throughout.

On to `O=C1CC(c2ccc(Cl)cc2)CC(=O)N1`, for which the Potency result in assay [1] and in assay [2] was “inactive” in each case.

Take `CN1CCC(Nc2ncc3ncnc(Nc4ccc(F)c(Cl)c4)c3n2)CC1`: the Potency result in assay [1] is “inactive”. Further, the Potency in assay [2] is 18.7 µM (active).

Regarding `CCOC(=O)NNc1ccc(N(CC)CC(C)O)nn1` (stereo not drawn), the Potency entry in assay [1] and in assay [2] was “inactive” each time.

`CC(C)C(=O)OCc1cccc(OC(=O)[C@@H]2N3C(=O)[C@@H](NC(=O)Cc4ccccc4)[C@H]3SC2(C)C)c1`: the Potency result in assay [1] and in assay [2] was “inactive” each time.

As for `CCO[C@H](Cc1ccc(OCCc2ccc(OS(C)(=O)=O)cc2)cc1)C(=O)O`, the Potency result in assay [1] and in assay [2] was “inactive” throughout.

Regarding `CC(C)NCCCC1(C(N)=O)c2ccccc2-c2ccccc21`, the Potency entry in assay [1] and in assay [2] was “inactive” each time.

`CCCCCN(CCCOC)C(=O)C(CCC(=O)O)NC(=O)c1ccc(Cl)c(Cl)c1` (stereo not drawn): the Potency result in assay [1] and in assay [2] was “inactive” throughout.

With `OC1(c2ccccc2)CCNCC1`, the Potency entry in assay [1] and in assay [2] was “inactive” each time.

Regarding `C/C(=N\O)[C@@H](C)NCC(C)(C)CN[C@H](C)/C(C)=N/O`, the Potency entry in assay [1] and in assay [2] was “inactive” each time.

Consider `O=C1Nc2cc(Cl)ccc2Oc2ccccc21`, for which the Potency entry in assay [1] and in assay [2] was “inactive” each time.

On to `Nc1nc(=O)n([C@@H]2O[C@H](CO)[C@@H](O)[C@@H]2F)cc1I`, for which the Potency result in assay [1] and in assay [2] was “inactive” throughout.

As to `CC(=O)OCC[N+](C)(C)C`, the Potency entry in assay [1] and in assay [2] was “inactive” throughout.

`CCCCCOc1ccc(C2SC(=O)NC2=O)cc1OCC` (stereo not drawn): the Potency result in assay [1] and in assay [2] was “inactive” throughout.

Regarding `COc1cc2nc(Cl)nc(N)c2cc1OC`, the Potency entry in assay [1] and in assay [2] was “inactive” in each case.
